# Reference: PubChem BioAssay (NCATS)
# Records with an inconclusive call do not appear. Where a call stands in place of a potency, no number is given. The source made the active and inactive calls. Calls follow the shape of the dose curve; as a rule, active = well fitted curve in the direction sought with a large enough effect; inconclusive = small, poorly fitted or top-dose-only effect, or another doubt; inactive = no such curve, though single readings can be large; an effect the other way counts as inactive or inconclusive.
# Test system: not listed separately
# Assay: qHTS to identify inhibitors of the type 1 interferon - major histocompatibility complex class I in skeletal muscle: primary screen against the NCATS LOPAC collection (AID 1347405);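 also: lytic HiBiT luminescence reporting HLA-B protein level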; also: potency is read from the fitted curve at half-maximal effect
# Settings: iHSKM muscle cells, IFN-b-induced MHC-I HiBiT luminescence, 24 h; series mostly up to 45.9 µM
# Outline: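 Cells: C25cl48 human myoblasts, HiBiT-tagged HLA-B*08:01, stimulated with IFN-beta 4.0 ng/ml. Compounds are titrated 1:4.3 over 7 points from 46 uM final and incubated 24 hrs; endogenous MHC class I is quantified by HiBiT lytic luminescence.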
row,SMILES,Potency
1,C[N+](C)(C)CC(=O)O,inactive
2,C[C@@H]1O[C@H](C[N+](C)(C)C)C[C@H]1O,inactive
3,O=C(O)Cc1cnc[nH]1,inactive
4,CC[C@@]1(O)C(=O)OCc2c1cc1n(c2=O)Cc2cc3ccccc3nc2-1,708 nM (active)
5,CC(Cc1ccc(O)cc1)NCC(O)c1cc(O)cc(O)c1 (configuration not stated),inactive
6,CCCN(CCC)C1CCc2ccc(O)cc2C1 (configuration not stated),inactive
7,S=C(NC1CCCCC1)N1CCC(c2cnc[nH]2)CC1,inactive
8,CC1=NN=C(c2ccc(N)cc2)c2cc3c(cc2C1)OCO3,inactive
9,Clc1cnc(Oc2ccc(Oc3ncc(Cl)cc3Cl)cc2)c(Cl)c1,inactive

# Test system: not listed separately
# Assay: qHTS to identify inhibitors of the type 1 interferon - major histocompatibility complex class I in skeletal muscle: primary screen against the NCATS Pharmaceutical Collection (AID 1347407);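 also: luminescence of HiBiT knocked into endogenous HLA-B as interferon-induced MHC class I level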
# Settings: human skeletal muscle cells, IFN-b-induced MHC-I HiBiT luminescence, 24 h; series mostly up to 92.2 µM
# Outline: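 A qHTS format is used: 8-point, 1:5 compound series with 46 uM top final concentration, applied alongside 4 ng/ml IFN-beta to HLA-B*08:01-HiBiT knock-in myoblasts. Luminescence is measured after 24 h treatment.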
row,SMILES,outcome
1,Cc1cc(O)ccc1Cl,inactive
2,CC(C)Oc1cccc(NC(=O)c2ccccc2C(F)(F)F)c1,inactive
3,O=S(=O)(c1ccc(Cl)cc1)c1ccc(Cl)cc1,inactive
4,O=C(O)C(Cl)Cl,inactive
5,CCCCC(CC)COC(=O)c1ccccc1C(=O)OCC(CC)CCCC (configuration not stated),inactive
6,CS(=O)(=O)c1ccc(C(=O)C2C(=O)CCCC2=O)c([N+](=O)[O-])c1,inactive
7,COc1ccc(C(c2ccc(OC)cc2)C(Cl)(Cl)Cl)cc1,inactive
8,Fc1cc(Br)ccc1CBr,inactive
9,CCO/N=C(\CC)C1=C(O)CC(c2c(C)cc(C)cc2C)CC1=O (configuration not stated),inactive
10,COC(C)(C)CCCC(C)C/C=C/C(C)=C/C(=O)OC(C)C (configuration not stated),inactive
11,Nc1ccc(Sc2ccc(N)cc2)cc1,inactive
12,Nc1ccc(Cl)cc1,inactive

# Test system: not listed separately
# Assay: qHTS for inhibitors of adenylyl cyclases using a fission yeast platform: a pilot screen against the NCATS LOPAC library (AID 1347410)
# Settings: S. pombe CHP2027, fbp1-GFP fluorescence, 18 h; series mostly up to 57.5 µM
# Outline: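 Inhibition of GNAS-stimulated AC9 activity in S. pombe was inferred from derepression of a PKA-repressed fbp1-GFP reporter, measured as cytometric fluorescence after 18 h at 30C with compounds at up to 57 µM.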
row,SMILES,outcome
1,C[N+](C)(C)CC(=O)O,inactive
2,Cc1nccc2c1[nH]c1ccccc12,inactive
3,O=C(O)CC[N+](=O)[O-],inactive
4,C[C@@H]1O[C@H](C[N+](C)(C)C)C[C@H]1O,inactive
5,c1ccc(CCCN2CCN(CCOC(c3ccccc3)c3ccccc3)CC2)cc1,inactive
6,O=C(O)Cc1cnc[nH]1,inactive
7,O=C(N[C@H]1CN2CCC1CC2)c1ccc(Cl)cc1,inactive
8,NC1CCc2cc(O)c(O)cc2C1 (configuration not stated),inactive
9,CC[C@@]1(O)C(=O)OCc2c1cc1n(c2=O)Cc2cc3ccccc3nc2-1,inactive
10,CC(Cc1ccc(O)cc1)NCC(O)c1cc(O)cc(O)c1 (configuration not stated),inactive
11,C[C@]12CCC3C(CC[C@H]4C[C@H](O)CC[C@]34C)C1CC[C@@H]2C(=O)CO (some centres not stated),inactive
12,CCCN(CCC)[C@@H]1CCc2ccc(O)cc2C1,inactive
13,CCCN(CCC)C1CCc2ccc(O)cc2C1 (configuration not stated),inactive
14,O=C(O)[C@@H]1CCN1,inactive
15,S=C(NC1CCCCC1)N1CCC(c2cnc[nH]2)CC1,inactive
16,COC(=O)[C@@H](N)CCCN=C(N)N[N+](=O)[O-],inactive
17,NCc1cc(=O)[nH]o1,inactive
18,CC(C)Oc1cccnc1N(C)C1CCN(Cc2ccccc2)CC1,inactive
19,Oc1ccc2c3c1O[C@H]1c4[nH]c5c(c4C[C@@]4(O)[C@@H](C2)N(CC2CC2)CC[C@]314)C[C@@]1(O)[C@H]2Cc3ccc(O)c4c3[C@@]1(CCN2CC1CC1)[C@H]5O4,inactive
20,CC[C@@H](C(N)=O)N1CCCC1=O,inactive
21,NCCc1c[nH]c2ccc(O)cc12,inactive
22,CC1=NN=C(c2ccc(N)cc2)c2cc3c(cc2C1)OCO3,inactive
23,CCCCc1ccc(C(=O)O)nc1,inactive
24,CCCN1CCC[C@H](c2cccc(O)c2)C1,inactive
25,Clc1cnc(Oc2ccc(Oc3ncc(Cl)cc3Cl)cc2)c(Cl)c1,inactive
26,NCCc1c[nH]c2ccccc12,inactive
27,C[N+]1(C)C2CCC1CC(OC(=O)C(CO)c1ccccc1)C2 (configuration not stated),inactive
28,CCCN1CCO[C@@H]2c3cc(O)ccc3OC[C@H]21,inactive

# Test system: not listed separately
# Assay: qHTS to identify inhibitors of the type 1 interferon - major histocompatibility complex class I in skeletal muscle: primary screen against the NCATS Mechanism Interrogation Plate v5.0 (MIPE) Libary (AID 1347411); also: nearly all actives have a fitted effect of over 65% in size; also: potency is read from the fitted curve at half-maximal effect
# Settings: iHSKM cells + IFN-b, HiBiT-tagged MHC-I luminescence, 24 h; series mostly up to 45.8 µM
# Outline: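 Cells were genome-edited human myoblasts carrying a HiBit tag on endogenous HLA-B. They were treated with IFN-beta (4.0 ng/ml) and titrated compounds (top 46 uM) for 24 hrs before lytic HiBiT detection.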
row,SMILES,Potency
1,O=C(N[C@H]1CN2CCC1CC2)c1ccc(Cl)cc1,inactive
2,CC[C@@]1(O)C(=O)OCc2c1cc1n(c2=O)Cc2cc3ccccc3nc2-1,2.08 µM (active)
3,COC(=O)[C@@H](N)CCCN=C(N)N[N+](=O)[O-],inactive
4,CC[C@@H](C(N)=O)N1CCCC1=O,inactive
5,CCCN1CCO[C@@H]2c3cc(O)ccc3OC[C@H]21,inactive

# Biological target: Protein phosphatase 1D (Homo sapiens) (UniProt O15297)
# Assay: RapidFire Mass Spectrometry qHTS Assay for Modulators of WT P53-Induced Phosphatase 1 (WIP1) (AID 1347424);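 also: amount of dephosphorylated VEPPL-S-QETFS peptide product formed by WIP1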
# Settings: WIP1 dephosphorylation of phosphopeptide, RapidFire MS; series mostly up to 128 µM
# Outline: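 10 nM WIP1 preincubated with compounds 1 hr at room temperature in pH 7.5 Tris buffer with 30 mM MgCl2, 1 mM TCEP; 2 uM VEPPL-pS-QETFS phosphopeptide for 5 min, formic acid quench; dephosphorylated product quantified by RapidFire MS against labelled standard.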
# Sequence of Protein phosphatase 1D (Homo sapiens) (O15297 whole entry, looked up): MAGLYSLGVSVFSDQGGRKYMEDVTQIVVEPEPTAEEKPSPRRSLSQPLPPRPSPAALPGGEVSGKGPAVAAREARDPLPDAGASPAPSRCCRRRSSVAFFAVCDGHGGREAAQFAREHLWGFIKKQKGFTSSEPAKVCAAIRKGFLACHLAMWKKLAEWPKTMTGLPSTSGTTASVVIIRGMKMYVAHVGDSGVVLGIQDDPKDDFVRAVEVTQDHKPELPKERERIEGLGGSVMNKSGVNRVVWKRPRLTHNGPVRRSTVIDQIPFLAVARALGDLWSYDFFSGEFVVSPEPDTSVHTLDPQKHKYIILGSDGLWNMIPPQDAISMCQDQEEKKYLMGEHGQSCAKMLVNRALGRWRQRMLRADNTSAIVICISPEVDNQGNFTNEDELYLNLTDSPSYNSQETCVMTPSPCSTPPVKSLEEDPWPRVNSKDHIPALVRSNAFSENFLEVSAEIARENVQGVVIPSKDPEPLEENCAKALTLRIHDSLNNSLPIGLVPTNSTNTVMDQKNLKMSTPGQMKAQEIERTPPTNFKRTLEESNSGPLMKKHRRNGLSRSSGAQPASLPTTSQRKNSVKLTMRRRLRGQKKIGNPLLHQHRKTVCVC
row,SMILES,Potency
1,CC(Cc1ccc(O)cc1)NCC(O)c1cc(O)cc(O)c1 (configuration not stated),inactive
2,Cc1cc(O)ccc1Cl,inactive
3,CC(C)Oc1cccc(NC(=O)c2ccccc2C(F)(F)F)c1,inactive
4,O=S(=O)(c1ccc(Cl)cc1)c1ccc(Cl)cc1,inactive
5,O=C(O)C(Cl)Cl,inactive
6,CCCCC(CC)COC(=O)c1ccccc1C(=O)OCC(CC)CCCC (configuration not stated),inactive
7,COc1ccc(C(c2ccc(OC)cc2)C(Cl)(Cl)Cl)cc1,inactive
8,Fc1cc(Br)ccc1CBr,inactive
9,CCO/N=C(\CC)C1=C(O)CC(c2c(C)cc(C)cc2C)CC1=O (configuration not stated),inactive
10,COC(C)(C)CCCC(C)C/C=C/C(C)=C/C(=O)OC(C)C (configuration not stated),inactive
11,Nc1ccc(Sc2ccc(N)cc2)cc1,inactive
12,Nc1ccc(Cl)cc1,inactive

# Biological target: Protein phosphatase 1D (Homo sapiens) (UniProt O15297)
# Assay: Rhodamine-PBP qHTS Assay for Modulators of WT P53-Induced Phosphatase 1 (WIP1) (AID 1347425)
# Settings: recombinant WIP1, Rhodamine-PBP phosphate fluorescence, real-time; series mostly up to 116 µM
# Outline: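 5 nM WIP1 + 10 uM Rh-PBP, 50 mM Tris pH 7.5, 30 mM MgCl2, 1 mM TCEP, 0.1 mM EGTA, BSA; cpds pinned, 1 hr RT; + 10 uM phosphopeptide; fluorescence 1-min reads x 11 min; delta = f1 - f0.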
row,SMILES,outcome
1,CC(Cc1ccc(O)cc1)NCC(O)c1cc(O)cc(O)c1 (configuration not stated),inactive
2,Cc1cc(O)ccc1Cl,inactive
3,CC(C)Oc1cccc(NC(=O)c2ccccc2C(F)(F)F)c1,inactive
4,O=S(=O)(c1ccc(Cl)cc1)c1ccc(Cl)cc1,inactive
5,O=C(O)C(Cl)Cl,inactive
6,CCCCC(CC)COC(=O)c1ccccc1C(=O)OCC(CC)CCCC (configuration not stated),inactive
7,COc1ccc(C(c2ccc(OC)cc2)C(Cl)(Cl)Cl)cc1,inactive
8,Fc1cc(Br)ccc1CBr,inactive
9,CCO/N=C(\CC)C1=C(O)CC(c2c(C)cc(C)cc2C)CC1=O (configuration not stated),inactive
10,COC(C)(C)CCCC(C)C/C=C/C(C)=C/C(=O)OC(C)C (configuration not stated),inactive
11,Nc1ccc(Cl)cc1,inactive
